About 500 (1.3%) of roughly 39,000 compounds were called active. Only a selection was taken, and actives are over-represented in it overall.

For the test, the system named is S. aureus RN4220. Briefly: growth inhibition call (relative growth <= 0.2). As to conditions: 50 µM.
For `Cn1c(=O)c2c(ncn2C[C@@H](O)CNc2ccc(Br)cc2)n(C)c1=O`, the growth inhibition call is “inactive”.
In the case of `O=C(CN1CCNCC1)c1ccc(F)cc1` it was “inactive”.
The same measure for `Cl.N=C(N)n1cccn1`: “active”; for `CO[C@H]1CN(C)C(=O)c2ccc(NS(C)(=O)=O)cc2OC[C@H](C)N(C(=O)c2ccc3c(c2)OCO3)C[C@@H]1C`: “inactive”.
For `CC[C@H]1OC(=O)C[C@@H](O)[C@H](C)[C@@H](O[C@@H]2O[C@H](C)[C@@H](O[C@H]3C[C@@](C)(O)[C@@H](O)[C@H](C)O3)[C@H](N(C)C)[C@H]2O)[C@@H](CC=O)C[C@@H](C)C(=O)/C=C/C(C)=C/[C@@H]1CO[C@@H]1O[C@H](C)[C@@H](O)[C@@H](OC)[C@H]1OC`, the growth inhibition call was “active”.
The same measure for `CCC1OC(=O)C(C)C(OC2CC(C)(OC)C(O)C(C)O2)C(C)C(OC2OC(C)CC(N(C)C)C2O)C(C)(O)CC(C)C(=O)C(C)C(O)C1(C)O.CCCCCCCCCCCCCCCCCC(=O)O` (stereo not given): “inactive”; for `CC[C@@H]1OC(=O)[C@H](C)[C@@H](O[C@H]2C[C@@](C)(OC)[C@@H](O)[C@H](C)O2)[C@H](C)[C@@H](O[C@@H]2O[C@H](C)C[C@H](N(C)C)[C@H]2O)[C@](C)(O)C[C@@H](C)/C(=N\OCOCCOC)[C@H](C)[C@@H](O)[C@]1(C)O`: “active”; for `C/C(=C\C(=O)OCCCCCCCCC(=O)O)C[C@@H]1OC[C@H](C[C@@H]2O[C@H]2[C@@H](C)[C@H](C)O)[C@@H](O)[C@H]1O`: “inactive”.
The same measure for `NCC[C@H](O)C(=O)N[C@@H]1C[C@H](N)[C@@H](O[C@H]2O[C@H](CN)[C@@H](O)[C@H](O)[C@H]2O)[C@H](O)[C@H]1O[C@H]1O[C@H](CO)[C@@H](O)[C@H](N)[C@H]1O`: “active”; for `CC(=O)O[C@H]1C[C@@]2(C)[C@@H](C[C@@H](O)[C@H]3[C@@]4(C)CC[C@@H](O)[C@@H](C)[C@H]4CC[C@@]32C)C1=C(CCC=C(C)C)C(=O)O`: “active”.
Consider `Cc1noc(C)c1NC(=O)Nc1ccc2c(c1)C(=O)N([C@H](C)CO)C[C@@H](C)[C@@H](CN(C)C(=O)Nc1c(C)noc1C)OCCCC[C@@H](C)O2`, for which the growth inhibition call was “inactive”.
The same measure for `CO[C@@H]1CN(C)C(=O)c2ccc(NC(=O)Nc3cccc(Cl)c3)cc2OC[C@@H](C)N(C(=O)Nc2c(C)noc2C)C[C@H]1C`: “inactive”.
Regarding `C[C@H]1CN([C@@H](C)CO)C(=O)c2cc(NC(=O)Cn3cnnn3)ccc2O[C@@H]1CN(C)C(=O)Nc1ccccc1`, the growth inhibition call is “inactive”.
The same measure for `C[C@@H]1CN([C@@H](C)CO)C(=O)c2cc(NC(=O)NC3CCCCC3)ccc2O[C@@H]1CN(C)Cc1ccc(Oc2ccccc2)cc1`: “inactive”; for `Cc1noc(C)c1NC(=O)N(C)C[C@H]1Oc2ccc(NC(=O)NC(C)C)cc2CC(=O)N([C@H](C)CO)C[C@@H]1C`: “inactive”; for `CN1C(=O)[C@@]2(c3cc(Cl)ccc31)[C@H](C(=O)O)[C@H]1C(=O)O[C@H](c3ccccc3)[C@H](c3ccccc3)N1[C@@H]2c1ccc(F)cc1`: “active”.
In the case of `C[C@@H]1CN([C@H](C)CO)C(=O)c2cccc(NS(C)(=O)=O)c2O[C@H]1CN(C)C(=O)Nc1ccccc1` it was “inactive”; in that of `C[C@H]1CCCCO[C@@H](CN(C)C(=O)Nc2ccccc2)[C@@H](C)CN([C@@H](C)CO)C(=O)c2cc(NC(=O)c3ccccc3)ccc2O1`, “inactive”; in that of `CC(=O)[C@]1(N)Cc2c(O)c3c(c(O)c2[C@@H](O[C@H]2C[C@H](O)[C@H](O)CO2)C1)C(=O)c1ccccc1C3=O`, “inactive”.
With `C/C=C(/C)C(=O)O[C@H]1[C@@H](OC(C)=O)[C@@]2(CO)[C@@H](O)C[C@@]3(C)C(=CC[C@H]4[C@@]5(C)CC[C@@H](O[C@H]6O[C@H](C(=O)O)[C@@H](O[C@H]7O[C@@H](CO)[C@@H](O)[C@@H](O)[C@@H]7O)[C@@H](O)[C@@H]6O[C@H]6O[C@@H](CO)[C@@H](O)[C@@H](O)[C@@H]6O)[C@@](C)(CO)[C@@H]5CC[C@]43C)[C@@H]2CC1(C)C`, the growth inhibition call is “inactive”.

(Values after the antibiotic and cytotoxicity screens of Wong et al. (2023).)
